ChEMBL document CHEMBL1961873, “Compounds: GSK PKIS; Assays: Nanosyn kinase panel” (2012)

Legend:
[1] = biological target: Serine/threonine-protein kinase pim-2 (Homo sapiens) (UniProt Q9P1W9); details: at 1 µM;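 further: each value is a mean of the inhibition measurements against the kinase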
[2] = biological target: Serine/threonine-protein kinase pim-3 (Homo sapiens) (UniProt Q86V86); details: at 0.1 µM
[3] = biological target: Serine/threonine-protein kinase pim-3 (Homo sapiens) (UniProt Q86V86); details: at 1 µM
[4] = biological target: T1, MAP kinase-activated protein kinase 5 (Homo sapiens) (UniProt Q8IW41); details: at 0.1 µM
T1 sequence (whole entry): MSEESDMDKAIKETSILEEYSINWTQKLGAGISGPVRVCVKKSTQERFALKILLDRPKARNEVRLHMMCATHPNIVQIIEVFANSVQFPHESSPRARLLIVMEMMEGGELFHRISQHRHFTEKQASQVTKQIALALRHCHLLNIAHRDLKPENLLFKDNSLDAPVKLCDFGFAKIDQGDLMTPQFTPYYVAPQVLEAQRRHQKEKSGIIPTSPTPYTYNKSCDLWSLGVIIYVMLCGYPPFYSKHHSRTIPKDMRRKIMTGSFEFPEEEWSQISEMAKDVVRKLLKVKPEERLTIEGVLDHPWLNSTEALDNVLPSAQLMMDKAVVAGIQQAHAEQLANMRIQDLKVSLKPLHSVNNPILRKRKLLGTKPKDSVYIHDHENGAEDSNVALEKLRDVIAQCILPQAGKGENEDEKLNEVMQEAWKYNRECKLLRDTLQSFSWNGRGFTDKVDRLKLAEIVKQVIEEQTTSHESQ

[5] = biological target: T1, MAP kinase-activated protein kinase 5 (Homo sapiens); details: at 1 µM
[6] = biological target: Serine/threonine-protein kinase SIK1 (Homo sapiens) (UniProt P57059); details: at 0.1 µM
Serine/threonine-protein kinase SIK1 (Homo sapiens), sequence (P57059 whole entry): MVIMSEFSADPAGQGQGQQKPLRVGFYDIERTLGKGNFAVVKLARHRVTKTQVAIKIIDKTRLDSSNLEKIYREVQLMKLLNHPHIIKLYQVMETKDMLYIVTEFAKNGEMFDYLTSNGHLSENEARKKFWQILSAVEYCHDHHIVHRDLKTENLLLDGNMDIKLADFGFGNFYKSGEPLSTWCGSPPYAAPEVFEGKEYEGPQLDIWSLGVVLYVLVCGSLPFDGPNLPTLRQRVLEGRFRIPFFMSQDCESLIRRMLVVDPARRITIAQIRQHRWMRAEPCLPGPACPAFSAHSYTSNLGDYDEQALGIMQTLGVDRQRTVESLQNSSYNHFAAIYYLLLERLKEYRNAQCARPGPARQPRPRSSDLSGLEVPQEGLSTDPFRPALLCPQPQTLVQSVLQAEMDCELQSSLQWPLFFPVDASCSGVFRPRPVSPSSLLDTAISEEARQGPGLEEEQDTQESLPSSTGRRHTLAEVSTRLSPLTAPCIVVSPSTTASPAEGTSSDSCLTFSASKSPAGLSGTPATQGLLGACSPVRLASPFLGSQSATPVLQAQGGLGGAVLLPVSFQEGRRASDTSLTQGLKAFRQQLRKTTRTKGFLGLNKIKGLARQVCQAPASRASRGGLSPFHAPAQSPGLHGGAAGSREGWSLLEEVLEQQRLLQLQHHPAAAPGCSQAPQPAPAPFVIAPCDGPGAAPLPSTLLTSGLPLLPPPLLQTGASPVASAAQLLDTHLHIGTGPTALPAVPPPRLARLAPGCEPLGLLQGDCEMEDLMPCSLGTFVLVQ

[7] = biological target: Serine/threonine-protein kinase SIK1 (Homo sapiens) (UniProt P57059); details: at 1 µM
[8] = biological target: Serine/threonine-protein kinase SIK2 (Homo sapiens) (UniProt Q9H0K1); details: at 0.1 µM
Serine/threonine-protein kinase SIK2 (Homo sapiens), sequence (Q9H0K1 whole entry, looked up): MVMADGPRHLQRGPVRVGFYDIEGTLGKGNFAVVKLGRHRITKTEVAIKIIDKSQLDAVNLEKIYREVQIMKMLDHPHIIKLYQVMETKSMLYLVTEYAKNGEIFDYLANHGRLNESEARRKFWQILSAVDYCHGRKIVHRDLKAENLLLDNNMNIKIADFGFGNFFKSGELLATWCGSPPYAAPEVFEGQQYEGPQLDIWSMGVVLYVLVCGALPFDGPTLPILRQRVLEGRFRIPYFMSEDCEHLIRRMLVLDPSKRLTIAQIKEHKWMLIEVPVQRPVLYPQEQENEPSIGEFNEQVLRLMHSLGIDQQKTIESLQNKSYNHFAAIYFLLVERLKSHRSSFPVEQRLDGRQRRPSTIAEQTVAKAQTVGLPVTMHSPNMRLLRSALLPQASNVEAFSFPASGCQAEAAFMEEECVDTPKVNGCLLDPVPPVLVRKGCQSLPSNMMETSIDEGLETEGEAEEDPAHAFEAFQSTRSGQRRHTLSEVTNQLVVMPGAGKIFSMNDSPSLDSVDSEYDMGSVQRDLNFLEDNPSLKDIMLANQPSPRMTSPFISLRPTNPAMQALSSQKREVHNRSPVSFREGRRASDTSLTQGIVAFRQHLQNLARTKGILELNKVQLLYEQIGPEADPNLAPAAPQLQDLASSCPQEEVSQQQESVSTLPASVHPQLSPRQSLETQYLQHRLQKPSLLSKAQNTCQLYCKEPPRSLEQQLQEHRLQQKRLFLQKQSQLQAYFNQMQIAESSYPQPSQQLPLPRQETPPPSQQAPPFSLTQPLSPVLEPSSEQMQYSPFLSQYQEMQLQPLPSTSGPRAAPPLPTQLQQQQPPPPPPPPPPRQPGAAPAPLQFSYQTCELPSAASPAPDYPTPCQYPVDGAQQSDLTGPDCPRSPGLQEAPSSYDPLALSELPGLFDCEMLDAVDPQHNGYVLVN

[9] = biological target: Serine/threonine-protein kinase SIK2 (Homo sapiens) (UniProt Q9H0K1); details: at 1 µM
[10] = biological target: T2, Serine/threonine-protein kinase TBK1 (Homo sapiens) (UniProt Q9UHD2); details: at 0.1 µM
T2 sequence (whole entry): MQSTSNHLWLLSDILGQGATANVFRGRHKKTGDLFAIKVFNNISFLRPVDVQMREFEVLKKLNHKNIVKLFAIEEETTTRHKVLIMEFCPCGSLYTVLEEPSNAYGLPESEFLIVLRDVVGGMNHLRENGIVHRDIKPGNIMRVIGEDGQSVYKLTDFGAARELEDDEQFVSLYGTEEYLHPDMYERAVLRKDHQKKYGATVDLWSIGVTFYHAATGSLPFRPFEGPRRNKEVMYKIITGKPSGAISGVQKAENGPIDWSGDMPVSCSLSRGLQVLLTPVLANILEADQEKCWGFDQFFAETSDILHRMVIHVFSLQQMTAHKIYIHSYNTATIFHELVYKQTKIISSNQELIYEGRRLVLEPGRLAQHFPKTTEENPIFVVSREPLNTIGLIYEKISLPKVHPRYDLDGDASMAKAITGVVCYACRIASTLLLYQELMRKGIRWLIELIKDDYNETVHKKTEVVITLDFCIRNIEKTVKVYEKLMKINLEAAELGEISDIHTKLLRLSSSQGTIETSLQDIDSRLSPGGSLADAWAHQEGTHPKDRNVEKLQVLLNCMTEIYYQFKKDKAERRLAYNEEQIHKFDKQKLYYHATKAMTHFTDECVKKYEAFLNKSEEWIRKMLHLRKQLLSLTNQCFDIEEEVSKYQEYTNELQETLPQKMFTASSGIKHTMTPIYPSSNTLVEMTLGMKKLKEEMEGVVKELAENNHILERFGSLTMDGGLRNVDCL

[11] = biological target: T2, Serine/threonine-protein kinase TBK1 (Homo sapiens); details: at 1 µM
[12] = biological target: T3, Testis-specific serine/threonine-protein kinase 1 (Homo sapiens) (UniProt Q9BXA7); details: at 0.1 µM
T3 sequence (whole entry): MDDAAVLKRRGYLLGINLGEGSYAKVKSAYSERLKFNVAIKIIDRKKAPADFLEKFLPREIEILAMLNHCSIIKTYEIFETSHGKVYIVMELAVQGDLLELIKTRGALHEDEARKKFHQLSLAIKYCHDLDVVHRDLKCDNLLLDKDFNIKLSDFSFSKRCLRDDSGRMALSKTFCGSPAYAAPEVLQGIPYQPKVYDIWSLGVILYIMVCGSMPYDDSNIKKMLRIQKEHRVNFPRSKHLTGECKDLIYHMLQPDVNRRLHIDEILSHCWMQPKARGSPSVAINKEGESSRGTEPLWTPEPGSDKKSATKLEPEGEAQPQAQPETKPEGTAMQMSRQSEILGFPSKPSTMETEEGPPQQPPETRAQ

[13] = biological target: T3, Testis-specific serine/threonine-protein kinase 1 (Homo sapiens); details: at 1 µM
[14] = biological target: T4, Testis-specific serine/threonine-protein kinase 2 (Homo sapiens) (UniProt Q96PF2); details: at 0.1 µM
T4 sequence (whole entry): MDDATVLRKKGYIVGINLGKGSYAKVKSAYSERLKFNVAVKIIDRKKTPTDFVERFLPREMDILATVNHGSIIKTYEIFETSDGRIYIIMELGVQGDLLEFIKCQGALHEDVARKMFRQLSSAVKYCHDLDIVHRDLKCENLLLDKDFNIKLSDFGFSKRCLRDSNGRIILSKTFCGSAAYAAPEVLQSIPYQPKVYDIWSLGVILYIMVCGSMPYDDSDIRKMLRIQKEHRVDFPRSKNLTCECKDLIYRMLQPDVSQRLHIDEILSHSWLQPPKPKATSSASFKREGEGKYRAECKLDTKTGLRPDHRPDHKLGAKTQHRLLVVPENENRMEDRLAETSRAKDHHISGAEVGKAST

[15] = biological target: T4, Testis-specific serine/threonine-protein kinase 2 (Homo sapiens); details: at 1 µM
[16] = biological target: Casein kinase I isoform alpha (Homo sapiens) (UniProt P48729); details: at 0.1 µM
Casein kinase I isoform alpha (Homo sapiens), sequence (P48729 2-337 limits assumed): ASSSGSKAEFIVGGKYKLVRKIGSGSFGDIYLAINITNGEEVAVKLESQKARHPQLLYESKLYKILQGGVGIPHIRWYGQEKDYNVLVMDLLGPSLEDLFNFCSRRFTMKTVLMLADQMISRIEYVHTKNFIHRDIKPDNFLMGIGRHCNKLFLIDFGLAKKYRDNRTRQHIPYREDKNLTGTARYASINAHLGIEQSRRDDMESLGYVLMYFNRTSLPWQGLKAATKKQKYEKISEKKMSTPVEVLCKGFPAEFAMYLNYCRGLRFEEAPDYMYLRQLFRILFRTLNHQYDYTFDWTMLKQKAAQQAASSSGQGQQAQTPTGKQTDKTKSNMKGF

[17] = biological target: Casein kinase I isoform alpha (Homo sapiens) (UniProt P48729); details: at 1 µM
[18] = biological target: Casein kinase I isoform gamma-1 (Homo sapiens) (UniProt Q9HCP0); details: at 0.1 µM
Casein kinase I isoform gamma-1 (Homo sapiens), sequence (Q9HCP0 whole entry, looked up, canonical isoform): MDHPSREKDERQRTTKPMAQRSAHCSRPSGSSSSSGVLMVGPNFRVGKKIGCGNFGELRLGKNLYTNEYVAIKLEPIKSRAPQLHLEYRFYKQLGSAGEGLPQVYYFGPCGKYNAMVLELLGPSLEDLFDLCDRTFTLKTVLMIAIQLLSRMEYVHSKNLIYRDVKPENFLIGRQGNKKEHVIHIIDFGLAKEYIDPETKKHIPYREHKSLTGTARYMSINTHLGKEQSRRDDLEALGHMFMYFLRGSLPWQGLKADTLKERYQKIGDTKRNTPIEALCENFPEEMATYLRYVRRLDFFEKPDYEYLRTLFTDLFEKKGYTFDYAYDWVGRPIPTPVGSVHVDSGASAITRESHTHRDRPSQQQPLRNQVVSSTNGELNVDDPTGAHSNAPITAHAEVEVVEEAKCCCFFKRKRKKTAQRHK

[19] = biological target: Casein kinase I isoform gamma-1 (Homo sapiens) (UniProt Q9HCP0); details: at 1 µM
[20] = biological target: Casein kinase I isoform gamma-2 (Homo sapiens) (UniProt P78368); details: at 0.1 µM;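 further: values are mean inhibition figures reported as part of the GSK PKIS dataset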
Casein kinase I isoform gamma-2 (Homo sapiens), sequence (P78368 whole entry, looked up, canonical isoform): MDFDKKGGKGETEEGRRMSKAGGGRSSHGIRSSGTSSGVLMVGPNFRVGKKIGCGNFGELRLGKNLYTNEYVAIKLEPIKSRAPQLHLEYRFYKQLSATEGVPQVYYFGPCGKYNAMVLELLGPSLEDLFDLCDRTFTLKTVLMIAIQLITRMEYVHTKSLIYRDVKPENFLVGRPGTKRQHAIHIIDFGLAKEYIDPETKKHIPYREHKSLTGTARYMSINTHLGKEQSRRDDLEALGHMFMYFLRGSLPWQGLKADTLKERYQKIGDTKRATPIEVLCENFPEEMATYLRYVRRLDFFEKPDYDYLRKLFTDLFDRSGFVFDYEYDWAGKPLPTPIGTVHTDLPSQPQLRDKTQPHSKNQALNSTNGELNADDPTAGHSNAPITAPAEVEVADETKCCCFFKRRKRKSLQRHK

Serine/threonine-protein kinase pim-2 (Homo sapiens), sequence (Q9P1W9 whole entry, looked up): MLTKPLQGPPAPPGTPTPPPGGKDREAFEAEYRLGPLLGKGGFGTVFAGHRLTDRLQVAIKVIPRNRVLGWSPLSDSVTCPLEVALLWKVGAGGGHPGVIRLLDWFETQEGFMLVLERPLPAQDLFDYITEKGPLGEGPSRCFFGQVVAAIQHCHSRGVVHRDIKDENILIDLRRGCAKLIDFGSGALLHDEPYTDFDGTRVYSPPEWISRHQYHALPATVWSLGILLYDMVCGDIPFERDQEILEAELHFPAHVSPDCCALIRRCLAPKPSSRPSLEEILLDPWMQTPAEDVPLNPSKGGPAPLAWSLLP

| Structure (SMILES) | inhibition [1] [%] | inhibition [2] [%] | inhibition [3] [%] | inhibition [4] [%] | inhibition [5] [%] | inhibition [6] [%] | inhibition [7] [%] | inhibition [8] [%] | inhibition [9] [%] | inhibition [10] [%] | inhibition [11] [%] | inhibition [12] [%] | inhibition [13] [%] | inhibition [14] [%] | inhibition [15] [%] | inhibition [16] [%] | inhibition [17] [%] | inhibition [18] [%] | inhibition [19] [%] | inhibition [20] [%] |
| --- | --- | --- | --- | --- | --- | --- | --- | --- | --- | --- | --- | --- | --- | --- | --- | --- | --- | --- | --- | --- |
| COc1cc(C=NNc2ncnc3c2cnn3-c2ccccc2)ccc1O | 2.11 | -0.48 | -0.21 | 0.22 | -0.53 | 5.32 | 18.5 | 7.72 | 20.4 | 3.55 | 21.5 | 5.71 | 1.92 | 1.3 | -1.3 | 4.04 | 6.98 | 1.27 | 3.26 | 2.04 |
| COc1ccc(COc2ccc(Cc3cnc(N)nc3N)cc2OC)cc1 | 3.29 | 2.12 | 0.23 | -0.2 | -1.74 | -2.62 | 2.92 | -5.52 | -1.07 | 2.12 | 2.86 | 0.44 | -1.27 | -0.95 | -0.65 | 0.49 | 0.48 | -0.8 | -0.45 | -2.36 |
| CCn1c(-c2nonc2N)nc2cncc(C(=O)N3CCNCC3)c21 | -0.88 | 0.06 | 2.39 | 2.77 | 2.41 | 4.86 | 14.2 | 6 | 6.58 | 6.79 | 5.51 | 4.82 | 5.83 | 2.4 | 3.03 | 6.74 | 9.8 | 5.02 | 6.64 | 4.43 |
| O=C1NC(=O)C(c2ccc(Cl)cc2)=C1Nc1ccc(Cl)c(C(=O)O)c1 | 0.1 | 0.19 | -0.33 | -0.91 | -0.59 | -6.41 | -4.82 | -6 | -3.21 | -0.72 | 0.78 | -1.77 | -3.14 | -1.44 | -2.14 | 0.85 | -1.03 | -1.57 | -2.04 | -1.56 |
| CC1=C(C(=O)Nc2ccc3[nH]ncc3c2)C(c2ccc(F)cc2)NC(=O)N1 (configuration not stated) | -0.13 | 0.21 | -0.69 | 2.17 | 0.76 | 0.84 | 3.8 | 3.04 | 1.13 | 2.82 | 3.11 | 1.04 | 1.21 | 1.2 | 1.4 | 0.46 | 1.43 | 1.54 | 2.31 | 1.41 |
| Cc1nnc(-c2ccc(C)c(-c3ccc(C(=O)Nc4cccc(C#N)c4)cc3)c2)o1 | 0.22 | 0.95 | 2.47 | 0.95 | 0.82 | 3.54 | 4.65 | 4.14 | 3.76 | 5.08 | 5 | 0.97 | 2.9 | 1.4 | 2.16 | 8.37 | 6.82 | 1.85 | 2.59 | 1.7 |
| NC(=O)c1cccc(Nc2nccc(Nc3cccc4[nH]ncc34)n2)c1 | 1.09 | -0.77 | 3.49 | -1.41 | -1 | 14.8 | 68.5 | -4.28 | 32.5 | 0.88 | 26.1 | -0.96 | 15.6 | -1.7 | -1.85 | 1.36 | 1.87 | -2.71 | 5.27 | -1.57 |
| COc1cc2c(cc1Nc1nc(N3CCc4ccccc43)c3cc[nH]c3n1)N(C(=O)CN(C)C)CC2 | 0.38 | -0.4 | -1.08 | 0.04 | -1.65 | 3.24 | 7.48 | 2.51 | -3.15 | 0.22 | 5.19 | 10.2 | 19.2 | 9.19 | 13.6 | 6.69 | 2.45 | 1.43 | 3.55 | 0.72 |
| CNC(=O)c1cncc(/C=C/c2c(Cl)cccc2Cl)c1 | -0.92 | 1.26 | 7.42 | 1.11 | 1.46 | 11.9 | 50.9 | 2.71 | 17.3 | 2.82 | 4.76 | 3.51 | 4.44 | 1.15 | 3.45 | 2.31 | 6.99 | 4.49 | 6.18 | 2.94 |
| COc1cc2ncn(-c3cc(OCc4ccccc4Cl)c(C(N)=O)s3)c2cc1OC | 4.79 | 1.01 | 8.63 | -0.46 | 0.67 | -2.01 | 28 | 2.69 | 26.6 | 3.64 | 28.7 | 1.82 | 4.67 | 0.7 | 1.63 | 1.79 | 0.67 | 0.19 | 1.8 | -0.04 |
| CCn1c(-c2nonc2N)nc2cncc(C(=O)N3CC[C@H](N)C3)c21 | 48.2 | 51.5 | 78.9 | 1.81 | 2.26 | 5.73 | 9.11 | 4.34 | 10.1 | 3.11 | 19.7 | 7.36 | 18.9 | 3.56 | 5.01 |  |  | 3.59 | 4.35 | 3.12 |
| CCc1cccc(NC(=O)Nc2ccc(Oc3ccc4nc(NC(=O)OC)[nH]c4c3)cc2)c1 | -0.24 | 1.1 | 3.52 | 0.32 | 0.96 | 2.06 | 2.27 | 1.99 | 0.48 | 0.31 | 0.79 | 1.3 | 1.11 | 0.77 | 1.72 | 2.12 | 0.76 | 1.05 | 0.85 | 1.08 |
| CCN1CCC(CC(=O)Nc2n[nH]c3nc(-c4cccs4)c(Br)cc23)CC1 | 1.48 | -0.6 | 5.95 | -1.45 | -0.83 | -7.57 | -6.71 |  | -4.25 | -0.25 | 1.1 | -1.56 | -1.9 | -1.62 | -1.24 | 0.63 | -0.71 | -2.56 | -1.74 | -1.74 |
| COc1cc2ncn(-c3cc(O[C@H](C)c4ccccc4Cl)c(C(N)=O)s3)c2cc1OC | 0.96 | 2.36 | 12.4 | 2.09 | 4.22 | 12.6 | 53.1 | 10.9 | 24.8 | 3.11 | 6.39 | 4.46 | 8.45 | 2.71 | 4.44 | 3 | 3.21 | 3.26 | 3.83 | 2.55 |
